HepG2 tox – HepG2 cytotoxicity, counter-screen for TGF-b inhibitors; hit rate 0.76% among 410,000; HepG2 CAGA-GFP viability, ATP luminescence, 18 h; Potency, µM (top dose mostly 46.1 µM), usual class: cytotoxic
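HepG2 CAGA-GFP cells (1000/well, DMEM with 1% FBS) received compound, then TGF-beta at 500 pg/mL final, and were incubated 18 hours at 37 degrees C. Viability was read by CellTiter-Glo luminescence. Media-only wells were set as complete cell-killing and DMSO as no toxicity.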
IL-1B inflam inh – blocks inflammasome-driven IL-1 beta release; hit rate 4.7% among 360,000; activity change, % at 57.5 µM; AID 743279; THP-1 LPS/ATP IL-1B secretion, AlphaLISA, 16 h; active compounds read low; in the data active means activity change below about -50%; inconclusive means mostly about -30% to -49%
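Secreted IL-1B measured by AlphaLISA bead assay after 16 h compound exposure of THP-1 cells; compounds (final up to 57.5 uM) added 1 h before LPS (250 ng/mL) and ATP (1.25 mM) stimulation; lower signal means less secretion.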
TDP1 block – blocks human tyrosyl-DNA phosphodiesterase 1; Q9NUW8; recombinant TDP1, AlphaScreen DNA substrate cleavage; Potency, µM (series often up to 130 µM), usual class: inhibitors; hit rate 0.28% among 350,000; AID 485290; further: nearly all actives have a fitted effect of over 40% in size
Target sequence (Q9NUW8 whole entry, looked up): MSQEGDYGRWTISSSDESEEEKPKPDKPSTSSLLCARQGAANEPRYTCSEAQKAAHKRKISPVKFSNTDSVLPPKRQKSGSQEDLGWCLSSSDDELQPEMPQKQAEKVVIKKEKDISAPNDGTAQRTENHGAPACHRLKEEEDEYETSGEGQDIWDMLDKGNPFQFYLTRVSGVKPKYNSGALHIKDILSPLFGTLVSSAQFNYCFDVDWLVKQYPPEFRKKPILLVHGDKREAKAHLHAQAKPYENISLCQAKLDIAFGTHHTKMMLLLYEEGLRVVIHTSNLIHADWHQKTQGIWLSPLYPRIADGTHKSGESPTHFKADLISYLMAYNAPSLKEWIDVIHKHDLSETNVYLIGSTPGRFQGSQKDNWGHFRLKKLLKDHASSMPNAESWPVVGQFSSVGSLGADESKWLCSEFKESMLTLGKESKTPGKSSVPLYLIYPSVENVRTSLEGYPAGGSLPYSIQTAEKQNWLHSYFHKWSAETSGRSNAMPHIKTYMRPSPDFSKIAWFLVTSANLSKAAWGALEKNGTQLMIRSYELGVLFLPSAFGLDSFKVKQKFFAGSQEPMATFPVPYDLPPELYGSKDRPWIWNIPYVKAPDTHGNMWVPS
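Enzyme-compound mixtures sat 15 min at room temperature, followed by a 5 min reaction with 15 nM final substrate and 10 min with AlphaScreen beads. Recombinant human Tdp1 was used at 1 nM final.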
DT40 TDP1 no CPT – qHTS for Inhibitors of human tyrosyl-DNA phosphodiesterase 1 (TDP1): qHTS in cells in absence of CPT | DT40 Tdp1-/- hTDP1 cells, no CPT, ATP luminescence, 48 h | Potency, µM (top dose mostly 46.2 µM), most hits filed as inhibitors | hit rate 15% among 420,000; further: nearly all actives have a fitted effect of over 55% in size
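Chicken DT40 Tdp1-/- cells stably complemented with human TDP1 were seeded at 400 cells/well with DMSO in place of 20 nM camptothecin. After compound pinning, cells grew at least 48 hr at 37 °C; viability read by CellTiter-Glo luminescence.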
DT40 TDP1 CPT – growth inhibition of DT40 Tdp1-/-;hTDP1 cells with camptothecin (screen for TDP1 inhibitors); chicken DT40 Tdp1-/-;hTDP1 cells + 20 nM CPT, ATP luminescence, 48 h; AID 686979; Potency, µM (doses to about 46.2 µM), usual class: inhibitors; hit rate 12% among 420,000; further: nearly all actives have a fitted effect of over 55% in size
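Chicken DT40 Tdp1-/- cells complemented with human TDP1, 400 cells/well, exposed to compounds plus 20 nM camptothecin for at least 48 h at 37 C; viability read as ATP content by CellTiter-Glo luminescence.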
TGFb inhibitor – blocks TGF-b signaling | HepG2 CAGA-GFP TGF-b/SMAD3 reporter, GFP fluorescence, 18 h; TGF-beta stimulated, 500 pg/mL final | Potency, µM (doses to about 46.1 µM), hits mostly inhibitors | hit rate 1.2% among 410,000 | AID 588855; further: nearly all actives have a fitted effect of over 65% in size
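HEPG2 CAGA-GFP reporter cells (1000/well, DMEM with 1% FBS) received compounds, then recombinant TGF-beta at 500 pg/mL final for 18 hours at 37 degrees C. Per-cell GFP summed per well was normalised to unstimulated and stimulated DMSO controls before curve fitting.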
Numbers stand for hits; n = inactive; u = inconclusive; x = not tested or not shown; [ ] = another dose, or the depositor's remark. A selection: hits, their analogues and other compounds. The true share with any hit is near 19%. Unless noted, the call rests on the fitted dose curve; in most records, active means well fitted curve in the direction sought with a large enough effect; inconclusive means small, poorly fitted or top-dose-only effect, or another doubt; inactive means no such curve, though single readings can be large; an effect the other way counts as inactive or inconclusive.

SMILES	HepG2 tox	IL-1B inflam inh	TDP1 block	DT40 TDP1 no CPT	DT40 TDP1 CPT	TGFb inhibitor
CO[C@@H]1[C@@H](O[C@@H]2O[C@H](C)[C@@H](O[C@H]3C[C@@](C)(O)[C@@H](OC(=O)CC(C)C)[C@H](C)O3)[C@H](N(C)C)[C@H]2O)[C@@H](CC=O)C[C@@H](C)[C@@H](O)/C=C/C=C/C[C@@H](C)OC(=O)C[C@H]1O	x	x	x	6µM	6.7µM	x
COCCNC(=O)c1c[nH]c2ccc(S(=O)(=O)Nc3ccccc3F)cc2c1=O	n	n	x	n	n	n
c1ccc(C2Nc3cccc4cccc(c34)N2)cc1	n	n	x	n	18µM	n
COc1ccc(C(=O)N2CCN(c3nc4c(C)c(Cl)ccc4s3)CC2)c(OC)c1	11µM	x	n	9.2µM	16µM	u
CCc1noc(C)c1C(=O)Nc1cc(Cl)ccc1N1CCCC1	n	n	n	18µM	u	n
Cn1c(=O)n(C)c2cc(N3CCOCC3)c(NS(=O)(=O)c3ccc(Br)cc3)cc21	n	x	n[12.3 µM]	u	14.6µM	n
C[C@H]1CN([C@@H](C)CO)S(=O)(=O)c2ccc(Br)cc2O[C@H]1CN(C)Cc1ccccc1	n	n	x	u	u	u
Cc1cccc(CNC(=O)C2CCN(S(=O)(=O)c3ccc4c(c3)CCCN4C(=O)C3CCC3)CC2)c1	n	x	n	8.2µM	13µM	u
Cc1cc2nc(C3CCCCC3)c(Cc3ccccc3)n2c(C)c1Br	n	n	x	23µM	u	n
CC(C)OCCCNC(=O)CCCn1c(SCC(N)=O)nc2c(sc3ccccc32)c1=O	n	x	n	n	u	n
CSc1ccccc1NC(=O)COC(=O)Cn1cc(C(F)(F)F)ccc1=O	n	n	n	u	u	n
N#Cc1nc(-c2ccc(COc3ccc(Cl)cc3)o2)oc1N1CCCCC1	n	x	n	u	u	n
O=C(COc1c(Br)cc(Br)cc1Br)N/N=C/c1ccco1	n	n	n	n	n	n
O=S(=O)(CCN1CCN(C(c2ccccc2)c2ccccc2)CC1)C(F)(F)F	n	n	n	18µM	7.3µM	u
Cc1ccc(S(=O)(=O)c2nc(-c3cccc(Br)c3)oc2N2CCCCCC2)cc1	n	x	n	u	u	n
CC(=O)N[C@@H](C(=O)O)C(C)(C)SN=O	x	x	n	n	n	x
CCC(=O)N1CCN(c2c(Cl)cccc2[N+](=O)[O-])CC1	n	n	n	u	u	n
CCOC(=O)c1c(-c2ccccc2)csc1NC(=O)C(C)NCc1ccco1 (stereo not drawn)	n	n	n	u	18µM	n
COc1cc2c(NC3CCN(C)CC3)nc(N3CCCN(C)CC3)nc2cc1OCCCN1CCCC1	n	x	x	u	u	n
COc1ccc(OC)c(-c2nnc3n2N=C(c2ccc(OC)c(OCC4CC4)c2)CS3)c1	n	x	n	x	x	7.94µM
COc1ccc(CCNC(=O)c2cc(-c3ccco3)on2)cc1OC	n	u	n	16.4µM	10.3µM	n
COc1cccc2nc(-c3cccs3)nc(NN3C(=O)C=C(C)C3=O)c12	x	x	n	x	x	x
COc1ccc(C2/C=C\CN(C(=O)c3ccccc3)[C@H](Cc3ccccc3)C(=O)N2Cc2ccc(F)cc2)cc1 (stereo partly drawn)	n	n	n	15µM	21µM	n
CNc1cc(-c2ccccc2C(F)(F)F)ncn1	x	x	x	n	n	x
Cc1ccc(SC[C@H](c2ccccc2)N2CCN(CC(C)C)CCC2=O)cc1	n	n	n	12µM	16µM	n
COc1ccc([C@H]2/C=C\CN(C(=O)c3ccc(C)cc3)[C@@H](C)C(=O)N2Cc2ccc(F)cc2)cc1	n	n	x	21µM	u	u
COCCN(CC(=O)Nc1cccc(C)c1C)C(=O)Cc1sc(C)nc1-c1ccc(F)cc1	n	n	n	n	n	n
